Reference: PubChem BioAssay (EPA / NIEHS)
Records with an inconclusive call do not appear. The source made the active and inactive calls. Rule for the calls, unless noted: active = hit-call score of the fitted dose curve at least 0.9, where 1 is the maximum; inconclusive = response in the unintended direction; inactive = score below 0.9.

How the values were obtained:
[1] = TOX21_p53_BLA_p2_viability: Viability Assessment in the Tox21 HCT-116 p53 Agonism Beta-lactamase Assay, Phase 2 (AID 2283591);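 note: compound exposure lasted 16 h at 37 °C; actives lower the ATP signal meaning cytotoxicity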
In short: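 HCT116 p53-bla cells, 4000/well, dosed after 5 h plating (217-fold dilution of DMSO stocks) and incubated 16 h at 37C. Viability taken as cellular ATP by CellTiter-Glo luminescence after 30 min RT; signal loss marks cytotoxicity.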

[2] = TOX21_p53_BLA_p3_viability: Viability Assessment in the Tox21 HCT-116 p53 Agonism Beta-lactamase Assay, Phase 3 (AID 2283593);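 note: cells exposed to compound for 16 h before reading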
In short: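 HCT116 cells, 4000/well, dosed 5 h after plating by pin transfer (217-fold dilution from DMSO stock) and incubated 16 h at 37C, 5% CO2. Viability read as ATP luminescence with CellTiter-Glo after 30 min at room temperature.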

[3] = TOX21_p53_BLA_p4_viability: Viability Assessment in the Tox21 HCT-116 p53 Agonism Beta-lactamase Assay, Phase 4 (AID 2283597);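 note: hits lower the luminescence signal meaning cytotoxicity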
In short: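 Cytotoxicity was inferred from loss of CellTiter-Glo luminescence. HCT116 cells had been dosed with compounds after 5 h plating, incubated 16 h at 37C and 5% CO2, and exposed to the CCF4-AM substrate for 2 h.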

[4] = biological target: Cellular tumor antigen p53 (Homo sapiens) (UniProt P04637); assay: TOX21_p53_BLA_p5_ratio: Tox21 HCT-116 p53 Agonism Beta-lactamase Assay, Ratio, Phase 5 (AID 2283599)
In short: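 HCT-116 p53-bla cells (4000/well) plated 5 h, dosed with compound (217-fold DMSO dilution) for 16 h at 37 C; CCF4-AM substrate 2 h at room temperature. Activity is the 460/530 nm emission ratio (405 nm excitation), fitted in gain-of-signal direction versus DMSO.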

[5] = TOX21_p53_BLA_p5_viability: Viability Assessment in the Tox21 HCT-116 p53 Agonism Beta-lactamase Assay, Phase 5 (AID 2283600)
In short: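 Luciferase-coupled ATP quantitation of cells treated for 16 h (37C, 5% CO2) with test chemicals delivered in DMSO via a 217-fold dilution; 4000 cells/well; reagent incubated 30 min at room temperature before luminescence reading.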

[6] = biological target: Cellular tumor antigen p53 (Homo sapiens) (UniProt P04637); assay: TOX21_p53_BLA_p4_ratio: Tox21 HCT-116 p53 Agonism Beta-lactamase Assay, Ratio, Phase 4 (AID 2283601)
In short: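 HCT-116 p53 beta-lactamase reporter cells (4000/well) preincubated 5 h, then compound (217-fold dilution of DMSO stock) for 16 h at 37C. CCF4-AM substrate added 2 h at room temperature; 460/530 nm emission ratio fitted upward versus DMSO.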

[7] = biological target: Cellular tumor antigen p53 (Homo sapiens) (UniProt P04637); assay: TOX21_p53_BLA_p3_ratio: Tox21 HCT-116 p53 Agonism Beta-lactamase Assay, Ratio, Phase 3 (AID 2283596)
In short: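 Cells were seeded at 4000/well, rested 5 h at 37C, then dosed with DMSO compound solutions (217-fold dilution) for 16 h. CCF4-AM substrate was loaded for 2 h at room temperature, and the 460/530 nm emission ratio was fitted for gain of signal versus DMSO.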

[8] = CCTE_Harrill_HTTr_Viability_MCF7: CCTE's 6-hour Cell Viability Assessment for the High-Throughput Transcriptomics (HTTr) Platform, in MCF-7 cells cultured in DMEM + 10% fetal bovine serum, Harrill Lab (AID 2284010; active = hit-call score of the fitted dose curve at least 0.9, where 1 is the maximum; inactive = score below 0.9)
In short: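 PI exclusion, high-content imaging; 8-pt dilution series, 6 h exposure; bidirectional fit vs DMSO (neg. ctrl/baseline); gain of signal = loss of membrane integrity.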

[9] = CCTE_Harrill_HTTr_Apoptosis_MCF7: CCTE's 6-hour Apoptosis Assessment for the High-Throughput Transcriptomics (HTTr) Platform, in MCF-7 cells cultured in DMEM + 10% fetal bovine serum, Harrill Lab (AID 2284011; active = hit-call score of the fitted dose curve at least 0.9, where 1 is the maximum; inactive = score below 0.9)
In short: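 MCF-7 cells in DMEM + 10% fetal bovine serum were exposed to chemicals for 6 hours over an eight-point dilution series. Caspase-3/7 activation was imaged by high content imaging with CellEvent Caspase 3/7 Green; bidirectional fitting used DMSO as baseline.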

Measured: outcome

Sequence of Cellular tumor antigen p53 (Homo sapiens) (P04637 whole entry, looked up): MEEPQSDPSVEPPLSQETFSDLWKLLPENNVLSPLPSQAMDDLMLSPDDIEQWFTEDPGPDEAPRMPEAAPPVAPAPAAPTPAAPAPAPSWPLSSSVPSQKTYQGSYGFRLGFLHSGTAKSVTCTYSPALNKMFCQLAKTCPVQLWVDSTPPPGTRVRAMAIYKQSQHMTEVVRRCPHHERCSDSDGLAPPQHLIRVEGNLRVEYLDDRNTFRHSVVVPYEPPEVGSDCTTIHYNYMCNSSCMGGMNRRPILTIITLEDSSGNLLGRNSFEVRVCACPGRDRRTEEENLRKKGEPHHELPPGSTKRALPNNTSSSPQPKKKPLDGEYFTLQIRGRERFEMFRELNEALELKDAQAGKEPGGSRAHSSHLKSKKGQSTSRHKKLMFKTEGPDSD

Cc1ccc(C2(O)CCN(CCCC(=O)c3ccc(F)cc3)CC2)cc1
not listed: [7] | [8] | [9]
inactive: all other assays above

CN(C)c1cc(NC(=O)CNC(C)(C)C)c(O)c2c1C[C@H]1C[C@H]3[C@H](N(C)C)C(=O)C(C(N)=O)=C(O)[C@@]3(O)C(=O)C1=C2O
inactive: [1] | [2] | [3] | [5]

COC(OC)OC
inactive: [1] | [2] | [7] | [6]

Nc1c(CC(=O)O)cccc1C(=O)c1ccc(Br)cc1
not listed: [3] | [4] | [5]
inactive: all other assays above

NC(Cc1ccc(Cl)cc1)C(=O)O (stereo not drawn)
inactive: [1] | [2] | [7] | [6]

CC(C(O)c1ccc(O)cc1)N1CCC(Cc2ccccc2)CC1 (stereo not drawn)
inactive: [1] | [2] | [3] | [4]

NC12CC3CC(CC(C3)C1)C2
not listed: [7] | [8] | [9]
inactive: all other assays above

CCCC(=O)O[C@]1(C(=O)COC(C)=O)CC[C@H]2[C@@H]3C[C@H](F)C4=CC(=O)C=C[C@]4(C)[C@@]3(F)[C@@H](O)C[C@@]21C
inactive: [1] | [2] | [3] | [4] | [6]

COC(C)(OC)OC
inactive: [1] | [2] | [3] | [6]

CCOCCOCCOC(C)=O
inactive: [1] | [2] | [4] | [5] | [6]

CN(CCO)CC(O)Cn1cnc2c1c(=O)n(C)c(=O)n2C (stereo not drawn) (tested in a mixture with another compound)
inactive: [1] | [2] | [3] | [5]

Cc1ccc(N(CCO)CCO)cc1
inactive: [1] | [2] | [4] | [5] | [6]

O=C1OCCO1
inactive: [1] | [2] | [4] | [5]

O=C1O[C@H]2[C@H](O)[C@@H]1OC(O)[C@H]2O (stereo partly drawn)
inactive: [1] | [2] | [3] | [5] | [6]

COCCCOc1cc(C[C@@H](C[C@H](N)[C@@H](O)C[C@H](C(=O)NCC(C)(C)C(N)=O)C(C)C)C(C)C)ccc1OC
inactive: [1] | [2] | [4] | [5]

O=C(O)COc1nn(Cc2ccccc2)c2ccccc12
inactive: [1] | [2] | [3] | [5] | [6]

O=C(O)c1cccc(/C=C2/C[C@@H]3[C@@H](/C=C/[C@@H](O)C4CCCCC4)[C@H](O)C[C@@H]3O2)c1
inactive: [1] | [2] | [4] | [5] | [6]

C=C(C)C(=O)OCCCCCCCCCCOC(=O)C(=C)C
inactive: [1] | [2] | [4]
